Experimental data as given in PubChem BioAssay.
Activity calls are given as the source filed them. Unless noted, no rule for the calls is given here.

Legend:
[1] = resazurin metabolic signal in HepG2 cells – cell-based, resazurin fluorescence, 24 h, PK04 Diversity Set, profiling panel (AID 1172); conditions: HepG2 viability, higher = more signal; also: test concentration not given here
[2] = budding yeast growth changes without added modifier – OD600, strain BY4716, 24 h, basal condition, primary screen (AID 1173); conditions: S. cerevisiae BY4716 growth, OD600, 24 h; higher = more signal, called active from +8 up or from −8 down
[3] = viability profiling in MM1S myeloma cells – cell-based, resazurin fluorescence, basal, 24 h, PK04 Diversity Set, profiling panel (AID 1174); conditions: higher = more signal, called active from +8 up or from −8 down;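 also: MM1S multiple myeloma cell line; test concentration not given here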
[4] = target: Dihydroorotate dehydrogenase (quinone), mitochondrial (Plasmodium falciparum (isolate 3D7)) (UniProt Q08210); assay: inhibition of P. falciparum DHODH – biochemical, C-terminal His tag, absorbance 600 nm, primary screen (AID 1175); conditions: PfDHODH enzyme, DCIP absorbance 600 nm; higher = more signal, called active from +8 up or from −8 down;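 also: recombinant parasite enzyme with a five histidine tag at its C terminus; test concentration not given here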
[5] = inhibition of PAO1 biofilm formation – strain PAO1, LB-PBS medium, absorbance 600 nm, primary screen (AID 1176); also: test concentration not given here; conditions: P. aeruginosa PAO1 growth/biofilm, A600, 12 h; higher = more signal
[6] = growth modulation of vineyard yeast isolate – strain RM11-1a, OD600, basal, 24 h, primary screen (AID 1177);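 also: cultures grown under basal conditions with no added stressor; test concentration not given here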; conditions: S. cerevisiae RM11-1a growth, OD600, 24 h; higher = more signal, called active from +8 up or from −8 down
[7] = growth of efflux-deficient E. coli DRC39 – strain DRC39, OD650, 24 h, E. coli filamentation inducers, primary screen (AID 1178);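 also: growth measured as culture turbidity by optical density at 650 nm; test concentration not given here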; conditions: E. coli DRC39 acrAB, higher = more signal, called active from +8 up or from −8 down
[8] = growth of efflux-deficient E. coli DRC39 – strain DRC39, OD650, 48 h, E. coli filamentation inducers, primary screen (AID 1179);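 also: screen aims at cell division blockers that make cells filament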; conditions: E. coli DRC39 delta-acrAB growth, higher = more signal, called active from +8 up or from −8 down
[9] = viability profiling in RPMI8226 myeloma cells – cell-based, resazurin fluorescence, basal, 24 h, PK04 Diversity Set, profiling panel (AID 1180); conditions: higher = more signal;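 also: RPMI8826 multiple myeloma cell line at 5000 cells per well; test concentration not given here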
[10] = target: E3 ubiquitin-protein ligase XIAP (Homo sapiens) (UniProt P98170); assay: small molecules binding XIAP protein – biophysical, small-molecule microarray, fluorescence 635 nm, primary screen (AID 1181); conditions: higher = more signal;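 also: score merges 667 nm emission and signal to noise over triplicate slides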
E3 ubiquitin-protein ligase XIAP (Homo sapiens), sequence (P98170 whole entry, looked up): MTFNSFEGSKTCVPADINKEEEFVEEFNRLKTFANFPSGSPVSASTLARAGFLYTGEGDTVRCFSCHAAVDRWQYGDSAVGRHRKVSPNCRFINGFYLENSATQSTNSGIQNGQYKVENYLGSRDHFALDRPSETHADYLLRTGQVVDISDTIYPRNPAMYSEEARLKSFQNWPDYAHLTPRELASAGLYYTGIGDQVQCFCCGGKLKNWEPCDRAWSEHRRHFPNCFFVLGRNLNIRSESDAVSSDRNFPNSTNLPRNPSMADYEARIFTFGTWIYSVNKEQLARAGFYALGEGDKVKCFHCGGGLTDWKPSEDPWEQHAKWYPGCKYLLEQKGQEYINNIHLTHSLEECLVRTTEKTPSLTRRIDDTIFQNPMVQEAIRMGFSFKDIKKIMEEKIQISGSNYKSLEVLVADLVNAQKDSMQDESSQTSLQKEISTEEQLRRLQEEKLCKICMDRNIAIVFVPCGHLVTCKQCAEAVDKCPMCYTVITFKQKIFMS

Dihydroorotate dehydrogenase (quinone), mitochondrial (Plasmodium falciparum (isolate 3D7)), sequence (Q08210 whole entry, looked up): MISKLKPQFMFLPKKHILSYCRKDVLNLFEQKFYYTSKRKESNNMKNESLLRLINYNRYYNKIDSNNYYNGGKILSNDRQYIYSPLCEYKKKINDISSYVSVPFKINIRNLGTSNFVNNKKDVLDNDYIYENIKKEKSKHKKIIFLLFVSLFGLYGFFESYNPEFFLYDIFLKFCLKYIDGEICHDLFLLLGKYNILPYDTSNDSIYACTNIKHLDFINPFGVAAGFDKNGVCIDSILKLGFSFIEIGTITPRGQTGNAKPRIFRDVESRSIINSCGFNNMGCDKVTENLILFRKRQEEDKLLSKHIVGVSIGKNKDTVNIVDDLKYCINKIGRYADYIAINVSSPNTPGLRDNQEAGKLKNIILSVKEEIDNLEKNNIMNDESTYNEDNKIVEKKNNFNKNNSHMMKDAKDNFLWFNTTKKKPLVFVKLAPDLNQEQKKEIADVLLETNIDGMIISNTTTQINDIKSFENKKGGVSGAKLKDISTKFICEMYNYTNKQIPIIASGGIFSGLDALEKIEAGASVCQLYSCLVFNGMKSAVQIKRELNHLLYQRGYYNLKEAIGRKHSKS

Structure (SMILES) | z-score [1] | z-score [2] | z-score [3] | composite z-score [4] | z-score [5] | z-score [6] | z-score [7] | z-score [8] | z-score [9] | composite z-score [10]
O=C1O[C@H](c2ccccc2)[C@H](c2ccccc2)N2[C@H]1[C@@H](C(=O)N1CCCCCCC1)[C@]1(C(=O)Nc3ccccc31)[C@H]2c1ccc(O)cc1 | -0.642 | -0.147 (inactive) | -2.64 (inactive) | 0.64 (inactive) | 0.995 (inactive) | 0.767 (inactive) | -0.328 (inactive) | -0.128 (inactive) | -2.73 | 2.57
COC(=O)[C@]1(Cc2ccccc2N=[N+]=[N-])N=C(c2ccc(OCCCO)cc2)O[C@@H]1c1ccccc1 | -6.11 | -1.69 (inactive) | -8.86 (active) | 0.106 (inactive) | 0.783 (inactive) | 1.53 (inactive) | 2.06 (inactive) | 1.55 (inactive) | -7.19 | 0.007
COc1cc(C(O)C2C=CC3C(=O)N(C)C(=O)C3N2NC(=O)OC(C)(C)C)cc(OC)c1OC (stereo not given) | -1.22 | 1.74 (inactive) | -0.976 (inactive) | 0.0277 (inactive) | 0.847 (inactive) | 0.796 (inactive) | -1.01 (inactive) | -0.503 (inactive) | -1.24 | 0.085
C[N+](C)(C)CCCC[C@@H]1NC(=O)[C@H]2C[C@@H](C(=O)NCCCCCCN)[C@@H](c3cccc(OCCO)c3)N2C1=O | -2.69 | -0.707 (inactive) | 0.45 (inactive) | -0.114 (inactive) | 1.18 (inactive) | -0.0241 (inactive) | -0.678 (inactive) | -1.35 (inactive) | 0.652 | 0.194
COCCCNC(=O)[C@]1(CCS(=O)(=O)c2ccccc2)N=C(c2ccc(OCCCO)cc2)O[C@@H]1c1ccccc1 | 0.484 | -0.324 (inactive) | 0.294 (inactive) | 0.888 (inactive) | -0.0304 (inactive) | -0.588 (inactive) | 0.604 (inactive) | 0.607 (inactive) | -0.0847 | 0.209
COc1cccc(C)c1NC(=O)O[C@H]1[C@H](OC(=O)Nc2ccccc2)[C@H](OC(=O)Nc2ccccc2)[C@@H](OC)O[C@@H]1CO | -1.22 | 0.803 (inactive) | -2.2 (inactive) | 0.111 (inactive) | 0.565 (inactive) | 0.673 (inactive) | 0.462 (inactive) | -0.358 (inactive) | -1.65 | 0.0744
C=CCC(OC(C)=O)[C@@H]1[C@@H](N(Cc2ccc(-c3ccccc3)cc2)C(=O)c2cccc3ccccc23)c2cc(OCCCO)ccc2N1C(=O)c1ccc2ccccc2n1 (stereo not given in full) | -0.253 | -0.953 (inactive) | 0.0319 (inactive) | -0.178 (inactive) | 0.161 (inactive) | -0.909 (inactive) | 0.908 (inactive) | 0.376 (inactive) | 0.131 | -0.0282
O=C(CS)NCCCCCNC(=O)[C@@H]1C[C@@H]2C(=O)N3CCC[C@H]3C(=O)N2[C@@H]1c1ccc(O)cc1 | -0.196 | -0.419 (inactive) | -0.0752 (inactive) | 0.252 (inactive) | -0.102 (inactive) | 0.132 (inactive) | -0.651 (inactive) | -0.265 (inactive) | -0.0255 | -0.127
CCCN1C(=O)[C@@H]2Cc3c([nH]c4ccccc34)[C@@H](c3cccc(O)c3)N2C1=O | 0.944 | 0.852 (inactive) | 0.327 (inactive) | -0.931 (inactive) | 0.764 (inactive) | 0.0696 (inactive) | 0.19 (inactive) | 0.0246 (inactive) | 0.0074 | -0.313
COCC1=C([C@H](O)CCc2ccccc2)[C@H](CO)[C@@H]2C(=O)N(C)C(=O)[C@@H]2C1 | -0.548 | -1.66 (inactive) | 0.244 (inactive) | -0.0291 (inactive) | 0.908 (inactive) | 0.1 (inactive) | 2.16 (inactive) | 1.65 (inactive) | 0.544 | -0.353
COc1ccc(C(=O)Nc2ccc3c(c2)[C@]2(O[C@@H](CCO)[C@H]([Si](C)(C)c4ccc(OC)cc4)[C@H]2C)C(=O)N3Cc2ccccc2)cc1 | -1.9 | -2.35 (inactive) | -7.18 (inactive) | -0.454 (inactive) | 1.55 (inactive) | 2.47 (inactive) | 0.799 (inactive) | -0.167 (inactive) | -2.51 | -0.165
O=C1C2C=CC(C(O)c3ccc(Br)cc3)N(Nc3ccccc3)C2C(=O)N1c1ccccc1 (stereo not given) | -0.69 | -3.48 (inactive) | -1.95 (inactive) | 1.02 (inactive) | 1.22 (inactive) | 0.501 (inactive) | -0.387 (inactive) | -0.604 (inactive) | -1.48 | 0.184
CC(C)=CCCC(C)=CC(O)C1C=CC2C(=O)N(c3ccccc3)C(=O)C2N1Nc1ccc([N+](=O)[O-])cc1 (stereo not given) | -0.674 | -1.14 (inactive) | -0.753 (inactive) | -0.697 (inactive) | 0.492 (inactive) | -0.853 (inactive) | -1.49 (inactive) | -1.43 (inactive) | -0.276 | 0.0817
N#Cc1ccc(NN2C(C(O)c3ccccc3)C=CC3C(=O)N(c4ccccc4)C(=O)C32)cc1 (stereo not given) | -0.822 | -1.47 (inactive) | -0.0476 (inactive) | -0.804 (inactive) | 0.158 (inactive) | -0.323 (inactive) | -0.371 (inactive) | 0.0355 (inactive) | -1.15 | -0.0062
COc1ccc([Si](C)(C)[C@@H]2[C@@H](CC(=O)N3Cc4ccccc4C[C@H]3CO)O[C@]3(C(=O)N(Cc4cccc(N5CCCCC5=O)c4)c4ccccc43)[C@H]2C)cc1 | -1.16 | 0.0062 (inactive) | -3.09 (inactive) | -1.02 (inactive) | 0.331 (inactive) | 1.98 (inactive) | -0.453 (inactive) | -0.878 (inactive) | -2.15 | -0.148
C=CCNC(=O)[C@H]1[C@@H]2C(=O)O[C@@H](c3ccccc3)[C@@H](c3ccccc3)N2[C@@H](c2ccc(OCCO)cc2)[C@]12C(=O)N(C(=O)OCCOC)c1ccc(C#CC3=CCCCC3)cc12 | 0.293 | 0.567 (inactive) | -0.344 (inactive) | -0.91 (inactive) | 2.06 (inactive) | 1.45 (inactive) | -0.178 (inactive) | 0.215 (inactive) | 0.136 | -0.0727
O=C1NC(=O)C2C1C=CC(C(O)c1ccc(-c3ccccc3)s1)N2Nc1ccccn1 (stereo not given) | -1.04 | 1.14 (inactive) | -1.12 (inactive) | 1.24 (inactive) | 1.23 (inactive) | 0.347 (inactive) | 0.547 (inactive) | 0.193 (inactive) | -1.17 | 0.549
COC(=O)C(CC#Cc1ccc2c(c1)[C@]1(C(=O)N2)[C@H](c2ccccc2OCCO)N2[C@H](c3ccccc3)[C@H](c3ccccc3)OC(=O)[C@H]2[C@@H]1C(=O)Nc1nc2ccccc2s1)C(=O)OC | -0.449 | 1.4 (inactive) | 0.699 (inactive) | -8 (inactive) | 3.7 (inactive) | 2.33 (inactive) | -0.0715 (inactive) | 0.172 (inactive) | 1.05 | 0.0264
O=C(O)[C@@]1(Cc2ccccc2)COC(c2ccc(OCCCO)cc2)=N1 | 0.0838 | 1.02 (inactive) | 0.296 (inactive) | 1.75 (inactive) | 0.274 (inactive) | 1.4 (inactive) | 1.58 (inactive) | 0.466 (inactive) | 0.318 | 0.33
CN(C)CCCNC(=O)[C@@]1(Cc2ccccc2I)c2ccccc2C(=O)N(Cc2ccccc2Cl)[C@H]1c1ccc(CO)cc1 | -6.48 | -7.72 (inactive) | -8.82 (active) | -0.205 (inactive) | -0.233 (inactive) | -0.0889 (inactive) | -0.268 (inactive) | -1.26 (inactive) | -6.59 | 0.166
COCCOC(=O)N1C(=O)[C@@]2(c3cc(C#Cc4ccc(OC)cc4)ccc31)[C@H](C(=O)N1CCc3cc(OC)c(OC)cc3C1)[C@H]1C(=O)O[C@H](c3ccccc3)[C@H](c3ccccc3)N1[C@@H]2c1ccc(O)cc1 | -0.0637 | 1.12 (inactive) | -0.108 (inactive) | 0.751 (inactive) | 0.858 (inactive) | 2.08 (inactive) | -0.145 (inactive) | 0.26 (inactive) | 0.0506 | 0.202
